Experimental data taken from the supplement of paper PMC10646978.
± gives the standard deviation.

Legend:
Conditions in all cases: modulator concentration 10 µM
[1] = system: RAW-Dual (murine macrophage reporter line); experiment: NF-kB reporter (SEAP) activity fold change vs agonist alone; higher = enhanced NF-kB activity
Method in brief: (§1)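 In 384-well plates holding 50 000 RAW-Dual murine macrophage reporter cells per well, compound at 10 μM final was pre-incubated for 1 hour at 37 °C, after which a PRR agonist was added overnight. Supernatant SEAP read with QUANTI-Blue at 620 nm absorbance reported NF-κB, and Lucia luciferase read with QUANTI-Luc luminescence reported IRF. Fold change values come from dividing each reporter signal by the mean of agonist-only control wells on the same plate, averaged over replicate plates with propagated errors.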

[2] = system: RAW-Dual (murine macrophage reporter line); experiment: IRF reporter (Lucia luciferase) activity fold change vs agonist alone; higher = enhanced IRF activity
Method in brief: as §1

[3] = system: RAW-Dual (murine macrophage reporter line); experiment: viability score (confluency relative to resting cells, overnight) (fraction); higher = more viable, active = viable (0.7 or more)
Method in brief: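 In 384-well plates, RAW-Dual macrophages received compound at a final 10 μM overnight. Two confluency masks were then made with IncuCyte software from IncuCyte images of all imaged wells. The viability score is defined as confluency relative to resting cells. Passing the cutoff required both masks to lie above 70% of resting cells.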

[4] = agonist: CpG ODN 1826 0.5 ug/mL

SMILES	NF-kB reporter [1, 4]	NF-kB reporter ([1]; agonist: LPS 0.1 ug/mL)	NF-kB reporter ([1]; agonist: MPLA […])	IRF reporter ([2]; agonist: 3'3'-cGAMP 10 ug/mL)	IRF reporter ([2]; agonist: LPS 0.1 ug/mL)	IRF reporter ([2]; agonist: MPLA […])	viability score [3]
Cc1oncc1C(=O)NCCn1nc(C(F)(F)F)cc1C1CC1	1.06 ± 0.096	1.05 ± 0.081	0.991 ± 0.067	0.972 ± 0.039	0.978 ± 0.087	0.935 ± 0.21	1 (active)
COc1ccc(CNC2CCCc3ccccc32)c(OC)c1 (stereo not given)	0.48 ± 0.13	0.812 ± 0.088	0.775 ± 0.12	0.615 ± 0.027	1.23 ± 0.13	1.61 ± 0.17	0.94 (active)
CC1(C)CC(=O)C2=C(C1)OC(N)=C(C#N)C21C(=O)Nc2ccc(Br)cc21 (stereo not given)	0.954 ± 0.077	1.05 ± 0.08	0.955 ± 0.057	0.967 ± 0.032	1.18 ± 0.1	1.03 ± 0.096	1.01 (active)
Nc1nc(=O)n([C@@H]2CS[C@H](CO)O2)cc1F	1.59 ± 0.24	1.3 ± 0.46	1.21 ± 0.073	0.62 ± 0.15	0.98 ± 0.22	0.836 ± 0.21	1 (active)
c1ccc2nc3c(cc(N4CCOCC4)c4ccccc43)nc2c1	0.92 ± 0.078	1.04 ± 0.062	0.969 ± 0.14	0.924 ± 0.023	1.34 ± 0.2	1.08 ± 0.2	1.01 (active)
Cc1ccc(C2=NN3C(=N)C(=Cc4c[nH]c5ccccc45)C(=O)N=C3S2)cc1	0.997 ± 0.079	1.03 ± 0.065	0.932 ± 0.058	0.974 ± 0.024	1.38 ± 0.2	1.12 ± 0.21	1.01 (active)
CC(C)c1cc(-c2n[nH]c(=O)n2-c2ccc3c(ccn3C)c2)c(O)cc1O	0.0963 ± 0.0078	0.155 ± 0.012	0.681 ± 0.062	1.08 ± 0.059	1.22 ± 0.09	1.41 ± 0.12	0.542 (inactive)
COc1ccc(C=CC(=O)Nc2sc(C(=O)OC(C)C)c(C)c2C(N)=O)cc1	0.846 ± 0.076	0.798 ± 0.045	0.958 ± 0.086	0.949 ± 0.043	1.44 ± 0.092	1.57 ± 0.17	1 (active)
c1ccc(OCCOc2ccc(Nc3ccnc4cc5ccccc5cc34)cc2)cc1	0.294 ± 0.05	1.04 ± 0.067	1.8 ± 0.17	0.896 ± 0.035	1.48 ± 0.13	1.78 ± 0.17	0.23 (inactive)
CCOC(=O)C1=C(C)NC(C)=C(C(=O)OCC)C1c1ccc(O)cc1	1.41 ± 0.23	0.895 ± 0.083	1.35 ± 0.13	1.01 ± 0.03	0.971 ± 0.16	0.966 ± 0.099	0.991 (active)
COC(=O)C1=C(C)NC(C)=C(C(=O)O[C@@H]2CCCN(Cc3ccccc3)C2)[C@@H]1c1cccc([N+](=O)[O-])c1 [Prestw-1766]	0.317 ± 0.025	0.731 ± 0.069	0.717 ± 0.071	0.412 ± 0.043	1.1 ± 0.14	0.886 ± 0.21	1.07 (active)
O=C(CCC(=O)NN=Cc1ccc(O)cc1O)NN=Cc1ccc(O)cc1O	0.934 ± 0.084	1.05 ± 0.067	0.978 ± 0.11	0.944 ± 0.042	1.52 ± 0.18	1.26 ± 0.13	0.994 (active)
C#Cc1cccc(Nc2ncnc3cc(OCCOC)c(OCCOC)cc23)c1	0.819 ± 0.051	1.1 ± 0.092	0.945 ± 0.05	0.948 ± 0.055	1.05 ± 0.16	1.13 ± 0.3	0.993 (active)
O=Cc1c[nH]c2ccccc12	0.913 ± 0.2	1.5 ± 0.14	1.4 ± 0.23	0.982 ± 0.04	1.25 ± 0.26	1.54 ± 0.16	0.985 (active)
C[C@@H](O[C@H]1OCCN(Cc2nc(=O)[nH][nH]2)[C@H]1c1ccc(F)cc1)c1cc(C(F)(F)F)cc(C(F)(F)F)c1 [Prestw-1600]	0.345 ± 0.022	0.516 ± 0.058	0.333 ± 0.023	1.64 ± 0.067	1.23 ± 0.078	0.969 ± 0.13	0.264 (inactive)
Cc1cn[nH]c1	0.122 ± 0.015	0.0449 ± 0.0036	0.154 ± 0.0086	0.685 ± 0.032	1.81 ± 0.19	2.85 ± 0.43	0.702 (active)
COc1ccc(CC(=O)Nc2nc(CSCc3ccc(F)cc3)cs2)cc1	0.968 ± 0.057	1.06 ± 0.081	1.08 ± 0.069	0.832 ± 0.036	0.981 ± 0.045	0.968 ± 0.1	0.941 (active)
CCOC(=O)C1=C(C)NC(C)=C(C(=O)OC)C1c1cccc(Cl)c1Cl (stereo not given)	0.824 ± 0.081	0.603 ± 0.053	0.764 ± 0.068	1.13 ± 0.06	1.35 ± 0.095	1.03 ± 0.17	0.859 (active)
COC(=O)c1cc(NC(=O)C2CCCC2)cc(C(=O)OC)c1	0.969 ± 0.18	1 ± 0.13	1.15 ± 0.13	0.871 ± 0.09	1.13 ± 0.28	0.97 ± 0.14	0.633 (inactive)
NC(=O)c1cn(Cc2c(F)cccc2F)nn1	1.01 ± 0.075	0.951 ± 0.12	1 ± 0.049	1.17 ± 0.3	0.923 ± 0.08	0.906 ± 0.12	0.999 (active)
CS(=O)(=O)O.O=C(NC1CCN(CCCCC2(C(=O)NCC(F)(F)F)c3ccccc3-c3ccccc32)CC1)c1ccccc1-c1ccc(C(F)(F)F)cc1	0.0785 ± 0.0033	0.0479 ± 0.004	0.118 ± 0.0076	0.0799 ± 0.0056	0.0322 ± 0.0052	0.0401 ± 0.0064	0.258 (inactive)
O=C(NCCN1CCN(c2ccc(F)cc2)CC1)c1ccno1	1.04 ± 0.1	0.965 ± 0.077	0.991 ± 0.026	0.982 ± 0.059	0.968 ± 0.072	0.929 ± 0.14	0.999 (active)
Nc1ccccc1NC(=O)c1ccc(CNc2nccc(-c3cccnc3)n2)cc1	2.46 ± 0.12	1.73 ± 0.15	2.58 ± 0.15	0.0523 ± 0.0046	0.16 ± 0.016	0.186 ± 0.051	0.56 (inactive)
CCN(CC)C(=O)C(=Cc1ccc(Br)cc1)NC(=O)c1ccccc1OC	1.06 ± 0.084	1.09 ± 0.11	1.09 ± 0.075	1.14 ± 0.028	1.61 ± 0.25	1.28 ± 0.12	1.01 (active)
Nc1ccc(S(N)(=O)=O)cc1	1.1 ± 0.094	0.993 ± 0.069	1 ± 0.088	1.22 ± 0.27	0.933 ± 0.038	0.904 ± 0.072	0.994 (active)
